HT1080 IDH1KD tx = HT-1080 IDH1 knockdown cell toxicity (counter line); hit rate 2% among 360,000; HT-1080 IDH1 knockdown viability, ATP luminescence, 48 h; Potency, µM (titrated, usually from 46.1 µM), usual class: cytotoxic
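HT-1080-IDH1KD cells (IDH1 knocked down), 750/well in RPMI with 5% FBS, treated with compound 48 h at 37 degrees C. Viability by CellTiter-Glo luminescence, normalised to DMSO and no-cell wells; concentration-response curves classed.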
HT1080NT lethal = kills 2HG-producing HT-1080-NT fibrosarcoma cells | HT-1080-NT fibrosarcoma viability, CellTiter-Glo ATP luminescence, 48 h | Potency, µM (highest dose often 46.1 µM), most hits filed as cytotoxic | hit rate 1.6% among 360,000 | AID 686970;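 further: NT is the 2HG producing partner of a matched IDH1 knockdown line; nearly all actives have a fitted effect of over 55% in size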
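A 48-hour cytotoxicity screen used HT-1080-NT cells plated 2 hours before compound delivery. ATP-based CellTiter-Glo luminescence measured viability, normalized to DMSO and no-cell controls.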
IL-1B inflam inh = blocks inflammasome-driven IL-1 beta release; hit rate 4.7% among 360,000; THP-1 LPS/ATP IL-1B secretion, AlphaLISA, 16 h; hits give low values; activity change, % at 57.5 µM; in the data active means activity change below about -50%; inconclusive means mostly about -30% to -49%
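Secreted IL-1B measured by AlphaLISA bead assay after 16 h compound exposure of THP-1 cells; compounds (final up to 57.5 uM) added 1 h before LPS (250 ng/mL) and ATP (1.25 mM) stimulation; lower signal means less secretion.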
DT40 TDP1 CPT = DT40-hTDP1 cell growth loss with CPT. chicken DT40 Tdp1-/-;hTDP1 cells + 20 nM CPT, ATP luminescence, 48 h. Potency, µM (highest dose often 46.2 µM), usual class: inhibitors. hit rate 12% among 420,000. AID 686979; further: nearly all actives have a fitted effect of over 55% in size
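Chicken DT40 Tdp1-/- cells complemented with human TDP1, 400 cells/well, exposed to compounds plus 20 nM camptothecin for at least 48 h at 37 C; viability read as ATP content by CellTiter-Glo luminescence.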
12-LOX inh = inhibitors of human 12S-lipoxygenase ALOX12. P18054. purified 12hLO, xylenol orange hydroperoxide absorbance. Potency, µM (highest dose often 108 µM), hits mostly inhibitors. hit rate 1.1% among 580,000
Target sequence (P18054 whole entry, looked up): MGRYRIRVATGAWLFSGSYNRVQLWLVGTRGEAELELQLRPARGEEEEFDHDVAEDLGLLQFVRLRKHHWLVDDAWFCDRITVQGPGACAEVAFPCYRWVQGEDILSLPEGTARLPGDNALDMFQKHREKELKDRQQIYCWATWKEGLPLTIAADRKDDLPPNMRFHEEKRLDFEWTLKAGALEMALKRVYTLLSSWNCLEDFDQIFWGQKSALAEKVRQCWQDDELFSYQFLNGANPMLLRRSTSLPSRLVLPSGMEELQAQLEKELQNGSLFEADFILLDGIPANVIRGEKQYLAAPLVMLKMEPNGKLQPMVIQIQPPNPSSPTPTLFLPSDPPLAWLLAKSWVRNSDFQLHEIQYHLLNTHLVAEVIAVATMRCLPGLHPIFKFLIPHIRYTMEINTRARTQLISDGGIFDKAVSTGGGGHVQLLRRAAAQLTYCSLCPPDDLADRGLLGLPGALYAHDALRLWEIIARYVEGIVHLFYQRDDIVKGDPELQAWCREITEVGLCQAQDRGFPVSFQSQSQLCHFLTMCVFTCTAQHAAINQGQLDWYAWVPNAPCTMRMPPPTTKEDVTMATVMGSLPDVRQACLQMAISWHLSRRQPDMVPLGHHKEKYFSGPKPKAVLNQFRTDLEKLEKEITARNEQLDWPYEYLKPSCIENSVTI
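Purified human 12hLO (150 nM final) in 25 mM Hepes, 0.01% Triton X-100, pH 7.0 was preincubated 15 min at room temperature with compound. Then 40 uM arachidonic acid was added, 30 min. Hydroperoxide was read by Fe-XO absorbance ratio 573/405 nm.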
DT40 TDP1 no CPT = qHTS for Inhibitors of human tyrosyl-DNA phosphodiesterase 1 (TDP1): qHTS in cells in absence of CPT | Potency, µM (highest dose often 46.2 µM), most hits filed as inhibitors | AID 686978, 2013 | hit rate 15% among 420,000 | DT40 Tdp1-/- hTDP1 cells, no CPT, ATP luminescence, 48 h; further: nearly all actives have a fitted effect of over 55% in size
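A cellular qHTS used chicken DT40 cells lacking endogenous Tdp1 but carrying stably transfected human TDP1. Compounds were applied without camptothecin, and cell growth kinetics were judged by ATP-dependent luminescence after ≥48 hr.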
Numbers stand for hits; i = inactive; ? = inconclusive; nt = not tested or not shown; [ ] = remark or other dose. Many of the other results were omitted from the sample, so hits are more common in it than they were. Unless noted, the call rests on the fitted dose curve; in most records, active means well fitted curve in the direction sought with a large enough effect; inconclusive means small, poorly fitted or top-dose-only effect, or another doubt; inactive means no such curve, though single readings can be large; an effect the other way counts as inactive or inconclusive.

SMILES	HT1080 IDH1KD tx	HT1080NT lethal	IL-1B inflam inh	DT40 TDP1 CPT	12-LOX inh	DT40 TDP1 no CPT
CN1CC(=O)N(C2CCCNC2)Cc2c(NCc3ccc4c(c3)OCO4)ncnc21 (stereo not drawn)	nt	nt	nt	nt	4.47µM	nt
O=C(COc1ccc2c(=O)c(Oc3ccc(F)cc3)coc2c1)NCc1ccc(F)cc1	nt	nt	nt	nt	i	nt
CC(=O)c1cccc(NC(=O)c2cccc(S(=O)(=O)N(C)C)c2)c1	i	i	i	i	i	?
CC(C)Cc1cc(C(=O)N2CCCC(C)(c3ccccc3)C2)no1 (stereo not drawn)	nt	nt	nt	nt	i	nt
OCCN1CCN(CC#CCC(c2ccccc2)c2ccccc2)CC1	i	i	i	?	i	?
CCOC(=O)c1c(C)[nH]c(CCC(=O)NCc2ccc(CC)cc2)c1C	nt	nt	nt	?	i	18µM
CCCc1cc(=O)n2nc(N3CCC(C(=O)Nc4c(F)c(F)c(F)c(F)c4F)CC3)sc2n1	i	i	i	i	i	i
CC(C)CCNC(=O)Nc1ccc2c(c1)N(C)C(=O)CS2	i	i	i	i	i	?
COc1cc(SC)ccc1C(=O)Nc1ccc(S(=O)(=O)Nc2nccc(C)n2)cc1	nt	nt	nt	23µM	i	?
CCCc1c(C(=O)N/N=C(\C)c2cc(C)sc2C)nnn1-c1nonc1N	i	i	i	?	i	18µM
S=C(NCc1cccs1)Nc1cccc2ccccc12	i	i	?	i	?	i
c1ccc(CSc2ccc3nnc(-c4ccccn4)n3n2)cc1	i	i	i	?	i	21µM
CCOc1cccc(C(=O)Nc2ccc(NC(=O)c3cc4ccccc4o3)c(OC)c2)c1	i	?	i	?	i	?
CC1=NN(C(=O)c2ccc(Cn3cc(Br)c([N+](=O)[O-])n3)o2)C(O)(C(F)(F)F)C1 (stereo not drawn)	i	i	i	3.3µM	i	2.6µM
CCN(CC)CCOC(=O)c1ccc(NC(=O)c2ccc(Cl)c(S(=O)(=O)N3CCCCCC3)c2)cc1	?	?	-68.8	20.6µM	?	?
O=C(Nc1ccc([N+](=O)[O-])cc1Cl)c1cc(Br)ccc1O	nt	nt	nt	0.79µM	nt	0.45µM
CN(C)C(=O)C#Cc1ccccc1	i	i	i	i	i	i
Cc1ccc(S[C@@H](CCN2CC[C@H](C)CCC2=O)c2ccccc2)cc1	i	i	?	?	?	16.4µM
COc1cccc(CNCc2ccc(OC)cc2OC)c1	i	i	-56.5	?	?	?
O=C(CN1C(=O)S/C(=C\c2ccccc2F)C1=O)NC1C=CS(=O)(=O)C1 (stereo not drawn)	i	i	-70	15µM	i	?
Cc1cc(C)c2nc(C)cc(Nc3ccc(C(=O)N(C)C)cc3)c2c1	i	i	i	i	nt	i
COC(=O)C1(C(=O)OC)C[C@H](c2cccs2)N(Cc2ccccc2OC)[C@@H]1c1ccc(F)cc1	i	i	i	15µM	i	15µM
COc1ccc(CCNC(=O)Nc2ccc3c(c2)c(=O)n(C)n3Cc2ccc(Cl)cc2)cc1OC	i	i	i	8.2µM	?	?
Cc1ccc(OCCCNC2CCCC2)cc1	i	i	i	i	i	i
CCCN1C(SCC(=O)Nc2cccc(Cl)c2C)=NS(=O)(=O)c2ccccc21	nt	nt	nt	nt	i	nt
SMILES	HT1080 IDH1KD tx	HT1080NT lethal	IL-1B inflam inh	DT40 TDP1 CPT	12-LOX inh	DT40 TDP1 no CPT
CC(=O)c1c[nH]c2ccc(Br)cc12	nt	nt	nt	nt	i	nt
O=C(CNc1ccccc1C(=O)NCc1ccco1)NC(=O)NCc1ccccc1	nt	nt	nt	nt	i	nt
C=CCOc1c(Br)cc(CNc2ccc(NC(=O)C(C)C)c(OC)c2)cc1OC	?	?	i	?	i	18µM
COc1ccc(-c2nc(C#N)c(NCCN(C)C)o2)cc1OC	nt	nt	nt	nt	i	nt
O=S(=O)(c1cccs1)N1CCOc2ccc(COCc3ccc(Cl)cc3)cc2C1	nt	nt	nt	nt	i	nt
CN(C)c1ccc(/C=C/C(=O)c2cc(Cl)ccc2O)cc1	i	i	i	?	i	?
C#CC(CC)(CC)NC(=O)Cc1cc(OC)c(OC)c(OC)c1	nt	nt	nt	nt	i	nt
O=C(Nc1ccc(N2CCN(C(=O)c3cccs3)CC2)cc1)c1cccnc1	i	i	-52	?	i	?
CCN(CC)c1ccc(/C=N/NC(=O)c2ccoc2C)c(O)c1	5.17µM	?	i	13µM	i	3.26µM
C[C@@H](C(=O)NCc1ccc(S(C)(=O)=O)cc1)[C@@H]1C[C@@]1(C)[C@@H](NC(=O)OCc1ccccc1)c1ccccc1	i	i	i	21µM	i	15µM
O=C(NCC(c1cccs1)N1CCCCC1)c1cc(=O)c2cc(Br)ccc2o1 (stereo not drawn)	nt	nt	nt	nt	i	nt
CC(C)n1nc(C(=O)N2CCN(c3ncccn3)CC2)c2ccccc2c1=O	nt	nt	nt	nt	i	nt
C/C(=N\NC(=O)c1cccc(Br)c1)C(C)C	nt	nt	nt	nt	i	nt
OC(c1cc(-c2ccc(C(F)(F)F)cc2)nc(C(F)(F)F)c1)C1CCCCN1 (stereo not drawn)	?	?	-104	1.6µM	?	6.5µM
COc1cccc(C(=O)N2CCc3onc(-c4cccc(F)c4)c3C2)c1OC	nt	nt	nt	nt	i	nt
Cc1cccc(N2CCN(c3nc4ccccc4c4nnc(C)n34)CC2)c1C	nt	nt	nt	13µM	i	11.6µM
Cc1noc([C@@H]2CN(C(=O)c3cccc4[nH]ccc34)C[C@H]2CO)n1	nt	nt	nt	nt	i	nt
CC(=O)c1cccc(NC(=O)c2sc3nc4n(c(=O)c3c2C)CCCC4)c1	i	i	i	?	i	i
Cc1noc(C)c1S(=O)(=O)N(C)C[C@H]1Oc2c(NC(=O)Nc3ccc(C(F)(F)F)cc3)cccc2C(=O)N([C@H](C)CO)C[C@@H]1C	?	i	i	i	i	23.1µM
c1ccc(-c2nc(NCCCn3ccnc3)c3ccccc3n2)cc1	i	i	-73.2	i	i	i
Cc1nc2sc(C(c3cccs3)N3CCN(Cc4ccccc4)CC3)c(O)n2n1 (stereo not drawn)	i	i	i	23.1µM	i	i
CN(CC(=O)Nc1ccc(Cl)c(Cl)c1)CC(=O)Nc1ccc2c(c1)OCO2	i	i	-57	?	i	i
COCCN1C(=O)CC[C@]2(C(=O)NCc3cccc(OC)c3OC)CCCC[C@@H]12	nt	nt	nt	nt	i	nt
COc1ccc(NC(=O)c2oc3ccccc3c2CSC)cn1	i	i	i	i	i	?

Assay outcomes from PubChem.
